Measurements reported in PubChem BioAssay AID411 (National Center for Advancing Translational Sciences (NCATS), 2006).
Hit rate of the full screen: of about 72,000 compounds, about 1,600 (2.2%) were called active. The entries come from a sample that favours actives as a whole. A number with no mark means an inactive call. The call rests on the fitted dose curve; in most records, active means well fitted inhibition curve with a large enough effect; inconclusive means small, poorly fitted or top-dose-only effect; inactive means flat fitted curve, though single readings scatter.

target: Luciferin 4-monooxygenase (Photinus pyralis) (UniProt P08659); test: qHTS Assay for Inhibitors of Firefly Luciferase; conditions: purified firefly luciferase, luminescence, 8 min; series mostly up to 57.1 µM; activity change, negative = inhibition: at the top concentration; further: nearly all actives have a fitted effect of over 40% in size
Procedure: To aid in the interpretation of high-throughput screening (HTS) results derived from luciferase-based assays, we used quantitative HTS, an approach that defines the concentration-response behavior of each library sample, to profile the ATP-dependent luciferase from Photinus pyralis against more than 72 000 samples. Luciferase (PKLight, Cambrex Corporation) was assayed for its ability to generate light using ATP and luciferin as substrates. The ATP concentration in the assay (10 uM) was within the linear range of enzyme activity for the assay conditions used. See following reference for further details: [1] Auld DS, Southall NT, Jadhav A, Johnson RL, Diller DJ, Simeonov A, Austin CP, Inglese J. Characterization of chemical libraries for luciferase inhibitory activity. J Med Chem. 2008 Apr 24;51(8):2372-86. Auld DS, Zhang YQ, Southall NT, Rai G, Landsman M, Maclure J, Langevin D, Thomas CJ, Austin CP, Inglese J. A Basis for Reduced Chemical Library Inhibition of Firefly Luciferase Obtained from Directed Evolution. J. Med. Chem., 2009, 52 (5), pp 1450#1458 [3] Auld DS, Thorne N, Nguyen DT, Inglese J. A specific mechanism for nonspecific activation in reporter-gene assays. ACS Chem Biol. 2008 Aug 15;3(8):463-70. Auld DS, Thorne N, Maguire WF, Inglese J. Mechanism of PTC124 activity in cell-based luciferase assays of nonsense codon suppression. Proc Natl Acad Sci U S A. 2009 Mar 3;106(9):3585-90. Inglese J, Auld DS, Jadhav A, Johnson RL, Simeonov A, Yasgar A, Zheng W, Austin CP. Quantitative high-throughput screening: a titration-based approach that efficiently identifies biological activities in large chemical libraries. Proc Natl Acad Sci U S A. 2006 Aug 1;103(31):11473-8.
Four uL of substrate mix (final concentration, 50 mM imidazole pH 7.2, 50 mM KCl, 7 mM MgCl2, 10 uM ATP, 0.01% Tween 20, 0.05% BSA) was dispensed into white 1536 well plates. Twenty-three nL of compound was delivered by a pin tool and 2 uL of luciferase detector mix (PKLight, Cambrex) was added. Following 8-minute incubation at ambient temperature, luminescence was measured by a ViewLux (Perkin Elmer) at 5 seconds exposure/plate.
On the % scale 0 is the no-effect control and ±100 the full control effect; potency means the concentration at half of the fitted maximal effect.

Sequence of Luciferin 4-monooxygenase (Photinus pyralis) (P08659 whole entry, looked up): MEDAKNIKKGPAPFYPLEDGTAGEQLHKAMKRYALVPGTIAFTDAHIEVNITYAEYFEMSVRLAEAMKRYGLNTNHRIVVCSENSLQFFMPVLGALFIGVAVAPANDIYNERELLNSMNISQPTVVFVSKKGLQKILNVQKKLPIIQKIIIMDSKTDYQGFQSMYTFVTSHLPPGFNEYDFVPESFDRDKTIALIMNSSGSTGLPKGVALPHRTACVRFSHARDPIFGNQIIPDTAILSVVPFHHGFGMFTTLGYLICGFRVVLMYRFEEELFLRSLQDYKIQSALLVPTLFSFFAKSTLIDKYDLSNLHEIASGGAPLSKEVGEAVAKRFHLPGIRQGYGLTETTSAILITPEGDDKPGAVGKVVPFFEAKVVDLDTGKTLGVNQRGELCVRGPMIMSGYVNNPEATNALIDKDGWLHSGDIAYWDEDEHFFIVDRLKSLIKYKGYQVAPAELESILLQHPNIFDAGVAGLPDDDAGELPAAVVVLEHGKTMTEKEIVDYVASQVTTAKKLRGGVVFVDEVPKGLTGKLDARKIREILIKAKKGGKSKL

Row | Compound | activity change, negative = inhibition | Potency
1 | Cc1cc(C)c2c(c1)cc(C)c1nnc(SCC(=O)Nc3cc(C)on3)n12 | -0.208% | 
2 | O=C(Nc1ccncc1)c1c(F)cccc1F | -1.11% | 
3 | CC(c1nnc(SCC(=O)Nc2sccc2C#N)n1-c1ccc(Cl)cc1)N(C)C (stereo unspecified) | 1.74% | 
4 | CCC(=O)Nc1ccc(C(=O)CSc2nnc(CNc3ccc(Cl)cc3)o2)cc1OC | -0.26% | 
5 | Cc1ccc2nc(-c3ccc(SCC(=O)Nc4cc(C)on4)nc3)[nH]c2c1 |  | 2.51 µM (active)
6 | CCOC(=O)N1CCC(NC(=O)c2cnn3ccccc23)CC1 | 2.3% | 
7 | Nc1ccc(-c2nnc(-c3ccc(-c4ccccc4)cc3)o2)cc1 | -12.2% | 
8 | Cc1cnc(NC(=O)CSc2nnc(-c3ccc(Cl)cc3Cl)n2N)s1 | -5.3% | 
9 | OCCCNCc1ccccn1 | 3.67% [at 11.4 µM] | 
10 | O=C(CSc1nc2c(cnn2-c2ccc(F)cc2)c(=O)[nH]1)N1CCCCCC1 | 1.33% | 
11 | Cc1ccc2cc3cc(C(=O)N4CCCCCC4)oc3nc2c1 |  | 7.94 µM (active)
12 | COC(=O)c1ccc(NCC(=O)c2ccccc2)cc1 |  | 7.94 µM (active)
13 | CC(C)(C)c1ccc(C(=O)CSc2ncn[nH]2)cc1 |  | 15.8 µM (active)
14 | O=C(Oc1cccnc1)c1cc2ccccc2oc1=O | -3.47% | 
15 | O=C(NCCc1ccc2c(c1)OCCO2)c1cc2ccccc2o1 | -1.17% | 
16 | Cn1c(=NC(=O)CSCC(=O)N2CCOCC2)sc2ccccc21 | 0.14% | 
17 | CC(=O)N1CCC2(CCCN(Cc3ccccc3)C2)CC1 | -1.06% [at 11.4 µM] | 
18 | N#CC1=C(N)C(C#N)(C#N)[C@H](c2ccsc2)[C@H]2COCC=C12 | 5.37% | 
19 | Cn1c(=O)c2c(n(Cc3ccccc3)c1=O)NC(=O)C2CC(=O)N1CCc2ccccc2C1 (stereo unspecified) | 4.38% | 
20 | Cn1c2c(c(=O)n(C)c1=O)CN(Cc1ccco1)CN2 | 0.895% | 
21 | O=C1CCC(C(=O)Nc2ccc(OC(F)F)cc2)N1 (stereo unspecified) | -35% | 
22 | CCCOc1ccc(-c2nc(N)n[nH]2)cc1 |  | 15.8 µM (active)

Row | Compound | activity change, negative = inhibition | Potency
23 | CCCn1c(=O)c2ccccc2n2c(SCC(=O)/C(C#N)=C(\C)N)nnc12 | -0.672% | 
24 | COC(=O)[C@@H]1CC[C@H](C)[C@@H](c2ccc(C)cc2)N1C(=O)c1ccc(/C=N\OC[C@@H](O)COCc2ccco2)cc1 | -0.535% [at 11.4 µM] | 
25 | Cc1nc(SCC(=O)Nc2cc(C)on2)c2c(C)c(C)sc2n1 | 1.36% | 
26 | O=C(Nc1ccc(NC(=O)c2cccs2)cn1)c1ccco1 |  | 5.01 µM (active)
27 | Cc1cc(Cl)c(S(=O)(=O)Nc2ccc3c(c2)OCCO3)cc1OCC(N)=O | -8.83% | 
28 | O=C(NCc1cn2ccsc2n1)Nc1cccc(Cl)c1 | 1.2% | 
29 | Cc1nn2c3cc(N4CCOCC4)ccc3nc2c2ccccc12 |  | 2 µM (active)
30 | O=C(Cn1[nH]c(=O)c2ccccc2c1=O)Nc1cccc(-c2nnc3n2CCCCC3)c1 | 1.94% | 
31 | Cc1cc(Cl)c(S(=O)(=O)NCC2CCCO2)cc1OCC(N)=O (stereo unspecified) | 0.983% | 
32 | COc1cc(OC)c(C(=O)NC2CCCCCC2)cc1OC | -0.721% | 
33 | CC(=NCC1CCCO1)c1c(O)[nH]c(=O)[nH]c1=O (stereo unspecified) | 1.78% | 
34 | Cc1cccc(NC(=O)COc2ccc(Br)cc2C)n1 |  | 10 µM (active)
35 | CCOC(=O)c1sc(NC(=O)c2cc(S(=O)(=O)N3CCOCC3)ccc2C)nc1C | 1.64% | 
36 | COc1ccc(N(C(=O)c2cccnc2)S(=O)(=O)c2ccc3c(c2)n(C)c(=O)n3C)cc1 | 3.46% | 
37 | CC1CCCN(c2ccc(C(=O)NCCc3ccccc3)cn2)C1 (stereo unspecified) |  | 15.8 µM (active)
38 | CCCCOc1ccc(-c2ncc(C(=O)OCC)c(N)n2)cc1 | -1.24% | 
39 | O=C(CS(=O)(=O)Cc1ccccc1)NCC1CCCO1 (stereo unspecified) | 1.3% | 
40 | ClC(Cl)(Cl)C(N1CCN(c2ccccc2)CC1)N1CCN(c2ccccc2)CC1 | 2.2% [at 11.4 µM] | 
41 | COc1ccc(Cc2nnnn2CC(=O)O)cc1 | 2.34% | 
42 | COc1ccc(Oc2ncc3nc(-c4ccc(F)cc4)c(=O)n(C)c3n2)cc1 | 0.178% [at 11.4 µM] | 
43 | COc1ccc2c(c1)C=CC1(O2)N(CCO)c2ccccc2C1(C)C (stereo unspecified) | -3.19% | 
44 | Cc1cc(=O)n2c3c(cccc13)CCC2 | 1.64% | 

Row | Compound | activity change, negative = inhibition | Potency
45 | COC(=O)c1sccc1NC(=O)c1csc2c1CCCC2 | -1.4% | 
46 | Cc1c(NC(=O)Nc2ccccc2Cl)sc(=S)n1C | 0.0836% | 
47 | Cc1nn2c3ccccc3nc2n(C)c1=O | 0.967% | 
48 | Cc1cccc(-n2ncc3c(N4CCc5ccccc54)ncnc32)c1 | 0.441% | 
49 | CC(=O)Cc1nsc(NC(=O)c2csc3c2CCCC3)n1 | -7.41% | 
50 | Cn1c(-c2ccc(C(=O)c3ccccc3)s2)nc2ccccc21 |  | 2.51 µM (active)
51 | COc1ccccc1OCCOc1ccc(/C=N/n2cnnc2)cc1 | -5.09% | 
52 | O=C1OCCC=C1[C@@H](O)CCc1ccccc1 | 1.7% [at 11.4 µM] | 
53 | Clc1ccc(Nc2nc(-c3cccs3)cs2)nc1 | 2.83% | 
54 | Cc1nc2cnc(N3CCN(C)CC3)nc2n(CCC#N)c1=O | 0.64% [at 11.4 µM] | 
55 | Cn1c(=NC(=O)c2cnccn2)sc2ccccc21 |  | 12.6 µM (active)
56 | CCOC(=O)C1CCN(C(c2cc3cc(C)cc(C)c3[nH]c2=O)c2nnnn2C2CCCCC2)CC1 (stereo unspecified) | 3.48% | 
57 | CCOC(=O)C1=C(C)NC(=O)N(C(C)=O)C1c1ccc(Cl)cc1 (stereo unspecified) |  | inactive
58 | O=S(=O)(Nc1ccccn1)c1ccc(Oc2ccccc2)cc1 | -1.02% | 
59 | CC(=O)OCC(=O)[C@@]1(O)CC[C@@H]2[C@H]3CCC4=CC(=O)C=C[C@]4(C)[C@]3(F)[C@@H](O)C[C@@]21C | -2.25% [at 25.5 µM] | 
60 | O=C(O)CS(=O)c1ccc2c3c(cccc13)C(=O)c1ccccc1-2 (stereo unspecified) | -1.48% [at 11.4 µM] | 
61 | CCOc1ccc(-c2nnc(-c3ccco3)o2)cc1 |  | 7.94 µM (active)
62 | COc1ccc(N2CCN(C(=O)CSc3ncnc4c3cnn4-c3ccc(OC)cc3)CC2)cc1 | -3.13% | 
63 | COc1cc(OC)c(C(=O)Nc2ccc(N(C)C)cc2)cc1OC |  | 15.8 µM (active)
64 | Nc1nc(SCCOc2ccccc2)n[nH]1 | -14.9% | 
65 | Cc1ccc(-n2ncc3c(N4CCN(c5ccc(F)cc5)CC4)ncnc32)c(C)c1 | 0.241% | 
66 | OCCCN1c2ccccc2Nc2nnc(-c3ccccc3)cc21 |  | 3.98 µM (active)

Row | Compound | activity change, negative = inhibition | Potency
67 | CCOP1(=O)C=C(C(C)(C)C)OC1c1ccc(F)cc1 (stereo unspecified) | -0.946% | 
68 | CCOC(=O)c1cc(-c2nnc(-c3cc(OC)c(OC)c(OC)c3)o2)c(C)nc1C | 0.0559% | 
69 | CN1CCC2(CC1)CCN(S(=O)(=O)c1ccccc1)CC2 | 1.62% [at 11.4 µM] | 
70 | CCn1nc(C(=O)OCC(=O)N2c3ccccc3CC2C)c2ccccc2c1=O (stereo unspecified) | -32.8% | 
71 | CC(=O)c1c(C)n(-c2ccc(N(C)C)cc2)c2ccc(OCC(N)=O)cc12 | 1.64% | 
72 | O=S(=O)(c1cccs1)N1CCN(Cc2ccccc2)CC1 | 0.959% | 
73 | COc1ccc(C(=O)Nc2nncs2)c(OC)c1 | -26.7% | 
74 | O=C(c1ccc([N+](=O)[O-])cc1)[C@@H](Br)[C@@H](Br)c1ccnc2ccccc12 | -0.655% [at 11.4 µM] | 
75 | CC(C)Cc1cc(C(=O)Nc2cc(Br)ccc2O)no1 |  | 12.6 µM (active)
76 | COC(=O)CNS(=O)(=O)c1ccc(Cc2ccc(S(=O)(=O)NCC(=O)OC)cc2)cc1 | 2.65% | 
77 | CCOc1ccc(C(C)C)cc1S(=O)(=O)n1nc(C)cc1C | 0.916% | 
78 | O=c1c2c(nc3n1CCCCC3)sc1c(O)cccc12 |  | 15.8 µM (active)
79 | O=C(O)c1ccc(C(=O)O)c2c(C(=O)O)ccc(C(=O)O)c12 | -2.88% [at 11.4 µM] | 
80 | CC(C)c1nc(-c2ccccn2)no1 |  | inactive
81 | O=C(NCc1ccccn1)c1cc2ccccc2oc1=O | -11.1% | 
82 | O=C(c1cnn2ccccc12)N1CCc2ccccc21 |  | 12.6 µM (active)
83 | Oc1ccc(-c2csc(Nc3cccnc3)n2)cc1 | -8.52% | 
84 | CCCCN(C)C(=O)C1CCN(Cc2ccccn2)CC1 | -0.416% | 
85 | COCCNc1ncnc2ccc(-c3cccnc3)cc12 | -1.48% [at 2.29 µM] | 
86 | CCCC(=O)Nc1ccc2c(c1)nc1n2CCSC1 | -13.7% | 
87 | Cn1c(CNC(=O)C(C)(C)C)nc2ccccc21 | 1.81% | 
88 | CCCCCC(=O)Nc1ccc2oc(-c3ccncc3)nc2c1 | 2.79% | 

Row | Compound | activity change, negative = inhibition | Potency
89 | O=C(c1ccc(F)cc1)C1CCN(CCCCc2ccccc2)CC1 | -0.998% | 
90 | CCC(=O)N1c2ccc(S(=O)(=O)CCC(=O)N3CCN(c4ccccc4)CC3)cc2CC1C (stereo unspecified) | -0.787% | 
91 | CCCCc1cc(=O)oc2cc(C)cc(OCc3nn[nH]n3)c12 | 3.09% | 
92 | O=c1oc2cc(O)ccc2cc1-c1ccc(F)cc1 | 4.51% | 
93 | Cn1c(=NC(=O)CSCC(=O)N2CCCCC2)sc2ccccc21 | 1.33% | 
94 | CCc1ccc2oc(-c3ccc(N)cc3)nc2c1 |  | 2 µM (active)
95 | c1ccc(-n2ncc3c2ncn2c(C4CCCCC4)nnc32)cc1 | 0.168% | 
96 | NS(=O)(=O)c1cc(Cl)c(Cl)c(S(N)(=O)=O)c1 | -1.68% [at 25.5 µM] | 
97 | COc1ccc(-c2nn(-c3ccccc3)cc2C(=O)Nc2nc(CC(C)=O)ns2)cc1 | 1.9% | 
98 | C#CC(C)(C)NC(=O)CSc1nc2c(c(=O)n(C)c(=O)n2C)n1CCCC | -6.83% | 
99 | COc1ccc2[nH]c3ccc(OC)cc3c2c1 |  | 20 µM (active)
100 | O=C(c1cccc(C(=O)N2CCc3ccccc32)n1)N1CCc2ccccc21 | -0.0998% | 
101 | O=C(Nc1ccc2c(c1)OCCO2)C1CCCN(c2ncccn2)C1 (stereo unspecified) |  | 10 µM (active)
102 | CC(C)=CCC/C(C)=C/CO/N=C1/C[C@@H](O)[C@@H](O)[C@@H]2[C@@H]3C(=O)N(C(C)(C)C)C(=O)[C@H]3CC[C@H]12 | 0.109% [at 11.4 µM] | 
103 | O=C1C(c2ccccn2)=[N+]([O-])c2ccccc21 | -5.6% | 
104 | COc1ccc(C(=O)Cn2nnc(-c3ccc(N4CCOCC4)cc3)n2)cc1OC |  | 10 µM (active)
105 | O=C(c1ccc2c(c1)OCCO2)C1CCN(S(=O)(=O)c2cccc(F)c2)CC1 | 0.966% | 
106 | O=c1c(-c2ccc(F)cc2)nc2cncnc2n1-c1ccccc1 | 0.918% [at 11.4 µM] | 
